The text below walks through data of PMC5540273 (PLoS ONE, 2017).

What all share (conditions): concentration: 1 μM, replicates: in singlicate; n = 1
Test [1] deals with MKK7.
Test [2] relates to MKNK1.
The subject of test [3] is MKNK2.
Test [4] relates to T1, MLCK.
T1 construct: gene MYLK3

Test [5] relates to T2, MLK1.
T2 construct: gene MAP3K9

The test system of test [6] is MLK2.
Test [7] concerns MLK3.
Test [8] concerns MRCKA.
Test [9] concerns T3, MRCKB.
T3 construct: gene CDC42BPB

Test [10] concerns MST1R.
Test [11] relates to T4, MST1.
T4 construct: gene STK4

The subject of test [12] is T5, MST2.
T5 construct: gene STK3

Test [13] has as its system T6, MST3.
T6 construct: gene STK24

Test [14] has as its system MST4.
For test [15], the system named is MTOR.
The test system of test [16] is MUSK.
Test [17] has as its system MYLK2.
The subject of test [18] is MYLK4.
Test [19] concerns MYLK.
The test system of test [20] is MYO3A.
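Also: KINOMEscan kinase panel screen.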

As for `NS(=O)(=O)c1cccc(-c2ccc3nccc(-c4cccc(S(N)(=O)=O)c4)c3c2)c1` [GW867253], the “%Inh” value in test [1] came out at 0%; in test [2] it was 0%; in test [3], 0%; in test [4], 0%; in test [5] it was 0%; in [6], 41%. Moreover, the “%Inh” value in [7] came to 0%; in [8], 3%; in test [9], 7%; in test [10] it was 0%; in test [11], 11%; in test [12] it was 0%. Further, the “%Inh” value is 5% in test [13]; 0% in test [14]; 32% in [15]; 10% in [16]; 0% in test [17]; 2% in test [18]. Also, the “%Inh” value in [19] and in [20] was 0% throughout.

For the molecule `Cc1nnc(-c2ccc3occ(-c4ccc(C(C)O)cc4)c3c2)o1` (centres unmarked), the “%Inh” value was found to be 0% in [1]; 16% in [2]; 0% in test [3]; 14% in test [4]; 6% in [5]; 14% in [6]. The “%Inh” value is 0% in test [7]; 10% in [8]; 0% in test [9]; 15% in test [10]; 0% in test [11]; 0% in test [12]. Moreover, the “%Inh” value in [13] was 0%; in test [14], 0%; in test [15], 0%; in test [16], 4%; in test [17], 14%; in [18] it was 4%. The entries for the “%Inh” value in test [19] and in test [20] were 26% and 0%, respectively.

On to `COc1cc2ncn(-c3cc(OCc4sccc4Cl)c(C(N)=O)s3)c2cc1OC` [GSK448459], for which the “%Inh” value in test [1] was found to be 0%; in test [2], 0%; in [3] it was 0%; in test [4], 10%; in test [5] it was 0%; in test [6], 0%. In addition, the “%Inh” value in test [7] worked out at 0%; in test [8] it was 4%; in test [9], 0%; in [10], 38%; in test [11], 21%; in test [12], 68%. In addition, the “%Inh” value in [13] was determined as 0%; in test [14], 0%; in [15], 11%; in test [16], 7%; in test [17] it was 31%; in test [18], 72%. Besides, the “%Inh” value is reported as 37% in [19] and 12% in [20].

As to `Cc1cn2c(=O)cc(N3CCOCC3)nc2n1Cc1cccc(Cl)c1Cl` [GSK2334006], the “%Inh” value was 29% in test [1]; 2% in test [2]; 10% in test [3]; 0% in test [4]; 0% in test [5]; 2% in test [6]. Moreover, the “%Inh” value in test [7] is 38%; in test [8] it was 6%; in [9], 8%; in test [10], 28%; in test [11], 14%; in test [12], 0%. Further, the “%Inh” value is given as 0% in [13]; 0% in test [14]; 37% in test [15]; 27% in test [16]; 32% in [17]; 9% in [18]. Besides, the “%Inh” value in test [19] is 8%; in test [20], 0%.

Regarding `CCCCCc1nc2c(N)ncnc2n1CCCCC` [SKF-97255], the “%Inh” value in test [1] is listed as 0%; in [2], 6%; in test [3], 0%; in test [4] it was 0%; in test [5], 0%; in test [6], 50%. The “%Inh” value in [7], in [8], in [9], in [10], in [11] and in test [12] was 0% in each case. The “%Inh” value in test [13] worked out at 0%; in test [14], 0%; in [15], 0%; in [16] it was 0%; in test [17], 6%; in [18], 12%. For the same molecule, the “%Inh” value in test [19] turned out to be 17%; in [20], 1%.

For `O=c1cc(N2CCOCC2)nc2n(Cc3cccc(F)c3)ccn12` [GSK2297430], the “%Inh” value is 0% in test [1]; 0% in test [2]; 10% in test [3]; 0% in test [4]; 2% in test [5]; 0% in test [6]. The “%Inh” value worked out at 28% in [7]; 0% in [8]; 0% in test [9]; 8% in test [10]; 23% in [11]; 0% in test [12]. Besides, the “%Inh” value in test [13] was determined as 3%; in test [14], 0%; in test [15], 52%; in test [16], 3%; in test [17], 0%; in test [18], 0%. The “%Inh” value was determined as 4% in test [19] and 0% in test [20].

With `O=c1cc(N2CCOCC2)nc2n(Cc3cccc(C(F)(F)F)c3)ccn12` [GSK2297543], the “%Inh” value is 0% in test [1]; 0% in test [2]; 0% in [3]; 0% in [4]; 0% in test [5]; 14% in test [6]. For the same molecule, the “%Inh” value in test [7] amounted to 19%; in test [8] it was 0%; in test [9] it was 0%; in [10], 12%; in test [11], 10%; in [12], 0%. Further, the “%Inh” value in [13] came out at 9%; in test [14], 0%; in [15] it was 4%; in test [16] it was 3%; in test [17], 0%; in test [18], 2%. In addition, the results for the “%Inh” value in test [19] and in [20] were 18% and 19%, respectively.

In the case of `c1ccc(-c2cc(-c3c[nH]nc3-c3ccccn3)ccn2)cc1` [GW576604], the “%Inh” value in [1] was found to be 0%; in test [2] it was 5%; in test [3], 0%; in test [4], 9%; in test [5] it was 6%; in [6], 0%. For the same molecule, the “%Inh” value is recorded as 0% in [7]; 4% in test [8]; 0% in [9]; 34% in [10]; 0% in test [11]; 0% in test [12]. The “%Inh” value in test [13] amounted to 0%; in test [14], 0%; in [15], 10%; in test [16] it was 0%; in test [17] it was 3%; in [18], 0%. Also, the “%Inh” value is 6% in test [19] and 18% in test [20].

For the molecule `Cc1c2ccc(N(C)c3ccnc(Nc4cccc(S(N)(=O)=O)c4)n3)cc2nn1Cc1ccccc1.Cl.Cl` [GW787226], the “%Inh” value amounted to 15% in test [1]; 0% in test [2]; 0% in test [3]; 0% in [4]; 0% in [5]; 50% in test [6]. Moreover, the “%Inh” value in [7] turned out to be 26%; in [8] it was 0%; in test [9] it was 0%; in test [10], 0%; in [11], 32%; in test [12], 13%. For the same molecule, the “%Inh” value was determined as 0% in [13]; 0% in [14]; 0% in test [15]; 33% in [16]; 0% in [17]; 0% in [18]. Moreover, the “%Inh” value in test [19] and in test [20] was 0% each time.

As for `c1ccc(-c2n[nH]cc2-c2ccnc3ccccc23)nc1` [GW271431], the “%Inh” value in test [1] worked out at 0%; in test [2], 6%; in test [3], 7%; in [4], 10%; in [5], 0%; in test [6] it was 0%. Further, the “%Inh” value in test [7] is reported as 22%; in [8] it was 28%; in test [9], 13%; in test [10], 32%; in test [11], 5%; in test [12], 13%. For the same molecule, the “%Inh” value was found to be 2% in [13]; 0% in test [14]; 9% in [15]; 15% in test [16]; 12% in test [17]; 24% in test [18]. Also, the results for the “%Inh” value in test [19] and in test [20] were 20% and 31%, respectively.
